KKLEB cytotox – counter-screen for CF NF-kB inhibitors: cytotoxicity; KKLEB CF airway cells viability, ATPlite luminescence, overnight; active compounds read low; cells stimulated with P. aeruginosa culture filtrate; activity change (cytotoxicity), % at 5 µM; actives 0.36% (n = 360,000);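 active means corrected activity change at or below -50% at 5 µM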
hiPSC survival – enhancers of human iPSC single-cell survival; hiPSC single-cell survival, ATPlite luminescence; 100% = ROCK inhibitor wells, 0% = DMSO; actives 0.044% (n = 360,000); survival enhancement, % at 20 µM; in the data active means survival enhancement above about 18%;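 further: cells exposed to compounds for 16 hours before the ATP read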
LGR2 inh – inhibitors of bursicon-induced Drosophila LGR2 receptor cAMP signaling; HEK293 LGR2, CRE-luciferase, bursicon-stimulated, 4 h; actives 0.35% (n = 380,000); AID 720647; inhibition, % at 9.99 µM;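 active means drop in luminescence signal, shown as inhibition above about 50% in the replicate tests, limit read from the data, passing the limit was not always enough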;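 further: agonist challenge used bursicon conditioned medium at about half maximal strength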
CF NFkB inh – inhibitors of cystic fibrosis induced NF-kB; KKLEB NF-kB-GFP reporter, PAF-induced, GFP fluorescence overnight; inhibition, % at 5 µM; actives 0.86% (n = 360,000); AID 588850;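 active means at least 50% inhibition at 5 µM, scaled per plate between neutral and stimulator controls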;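 further: PAF is a Pseudomonas aeruginosa culture filtrate used as stimulus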
HIF-2a inh – inhibitors of HIF-2a; 786-0 RCC cells HIF-2a reporter, luciferase luminescence, overnight; actives 0.72% (n = 360,000); inhibition, % at 18.8 µM;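 active means inhibition of the luminescence signal of 40% or more relative to plate controls, in a single-dose primary screen at 18.75 µM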
TWEAK-Fn14 inh – inhibitors of TWEAK-Fn14 interaction signaling. inhibition, % at 10 µM. actives 2% (n = 360,000). TWEAK-stimulated Fn14 reporter cells, luciferase luminescence, 8 h. AID 1159606; in the data active means inhibition above about 50%
Numbers stand for hits; - = inactive; ? = inconclusive; . = no result given. Hits are enriched below; roughly 2.3% of the tested compounds scored in any of these assays.

SMILES	KKLEB cytotox	hiPSC survival	LGR2 inh	CF NFkB inh	HIF-2a inh	TWEAK-Fn14 inh
CCN1CCc2nc(NC(=O)c3ccccc3)sc2C1	-	-	.	-	-	85
COC(=O)C(Sc1ccc(Cl)cc1)C1SC(=S)N(Cc2ccccc2)C1=O (configuration not stated)	-	-	-	58	-	-
COc1ccc(NC(=O)Nc2ccc3c(c2)CC(=O)N([C@H](C)CO)C[C@H](C)[C@H](CN(C)S(=O)(=O)c2ccc(C)cc2)O3)cc1	.	.	-	.	.	.
COc1ccc(-n2c(C)cc(C(=O)COC(=O)c3ccc(O)cc3O)c2C)cc1	-	-	.	-	-	54
O=c1c2ccccc2cnn1Cc1ccc(Cl)c(Cl)c1	-	-	-	-	-	-
CCn1nc([N+](=O)[O-])c(C(C#N)c2nc3ccccc3n2C)c(Cl)c1=O (configuration not stated)	-	-	-	-	-	69
Cc1ccc(NC(=O)c2ccc(S(=O)(=O)N(C)c3ccccc3)cc2)cc1S(=O)(=O)N1CCOCC1	-	-	-	-	-	59
Cc1cc(C(=O)Nc2ccc3c(c2)C(=O)N(C)[C@H]2CC[C@@H](CC(=O)NCC(F)(F)F)O[C@H]2CO3)no1	.	.	-	.	.	.
Cc1ccc2c(c1)/C(=C/c1ccccc1)C(=O)N2	-	-	-	-	-	-
CC(=O)N1CC2(C1)[C@@H](c1ccc(-c3ccc(F)cc3)cc1)[C@@H](CO)N2C(C)=O	.	.	-	.	.	.
COc1ccc(-n2c(C)cc(C(=O)CN3C(=O)c4ccccc4C3=O)c2C)cc1	-	-	-	-	-	-
COc1ccc(/C=N/NC(=O)c2nnn(-c3nonc3N)c2-c2cccs2)cc1OC	-	-	-	-	-	-
O=C(N/N=C/c1ccccc1Cl)c1n[nH]c2c1CCCC2	-	-	71	-	-	97
Cc1nn(-c2ccccc2)c2ncc(C(=O)c3cc(Cl)ccc3O)cc12	-	-	-	-	-	-
O=c1c(-c2ccccc2Cl)coc2c(CN3CCCCC3)c(O)ccc12	-	-	-	-	-	64
CCCc1ccc(-c2ccc(F)c(N)c2)nc1	-	-	78.9	-	-	88.7
Cc1ccc(Nc2nc(-c3c(C)nc4ccccn34)cs2)cc1	-	-	-	-	-	95
Cc1noc(C)c1NC(=O)Nc1ccc2c(c1)C(=O)N([C@H](C)CO)C[C@@H](C)[C@H](CN(C)Cc1ccc(Oc3ccccc3)cc1)O2	.	.	-	.	.	.
COc1ccc(CCNC(=O)c2cc3c(=O)n4ccccc4nc3n(CCN3CCOCC3)c2=N)cc1	-	-	-	-	-	63
COc1ccc(CCNc2oc(-c3ccco3)nc2C#N)cc1	-	-	-	-	-	-
CCc1nn2cc(C(=O)c3cc(Cl)ccc3O)cnc2c1-c1ccc(F)cc1	-	-	-	-	-	64.3
Cc1cccc(NC(=O)C(=O)NNC(=O)c2ccc(C(C)(C)C)cc2)c1	-61.5	-	-	83.8	-	-
O=C(Nc1cnc2sccn2c1=O)c1ccc(Cl)cc1Cl	-	-	-	-	-	56
CC(=O)N=c1sc2cc(C)ccc2n1C	-	-	-	-	-	52
O=S(=O)(Nc1ccc(O)c(Sc2nc3ccccc3s2)c1)c1ccc(F)cc1	-	-	-	-	-	-
SMILES	KKLEB cytotox	hiPSC survival	LGR2 inh	CF NFkB inh	HIF-2a inh	TWEAK-Fn14 inh
CCOC(=O)c1c(C)oc2c1c(C(c1cccnc1)N1CCOCC1)c(O)c1ccccc12 (configuration not stated)	-	-	.	-	-	98
COc1ccc2ncc(S(=O)(=O)c3ccccc3)c(N3CCC4(CC3)OCCO4)c2c1	-	-	-	-	-	-
CC(C)(C)c1ccc(C(=O)NCCc2ccccc2)cc1	-	-	-	-	-	59
O=C(O)c1ccc(N/N=C/c2ccc(-c3ccccc3Cl)o2)cc1	-	-	-	-	-	51
N#C[C@H]1[C@@H](c2ccccc2C2=CCCCC2)[C@H](CO)N1S(=O)(=O)c1cccc(F)c1	.	.	-	.	.	.
O=C(C[C@@H]1CC[C@@H]2[C@H](COC[C@@H](O)CN2Cc2ccc(F)cc2)O1)NCc1ccccc1Cl	.	.	-	.	.	.
CN(C)c1ccc(/C=C/c2ccc3c4ccccc4ccc3[n+]2-c2ccccc2)cc1	-	-	?	-	96	74
C[C@@H]1CCCCO[C@H](CN(C)C(=O)Nc2ccc(F)cc2)[C@H](C)CN([C@H](C)CO)C(=O)c2cc(N(C)C)ccc2O1	.	.	-	.	.	.
FC(F)(F)c1nc(-c2ccncc2)ncc1-c1nnnn1-c1ccccc1	-	-	.	-	-	-
O=C(N/N=C/c1cn(Cc2ccccc2)c2ccccc12)c1cccnc1	-	-	-	-	-	53.6
C[C@H](CO)N1C[C@H](C)[C@H](CN(C)S(C)(=O)=O)Oc2ccc(N(C)C)cc2CC1=O	.	.	-	.	.	.
C=CCn1c(C)cc(C(=O)Cn2nc(C(=O)O)c3ccccc3c2=O)c1C	-	-	-	-	-	55
CCC(=O)Nc1ccc2c(c1)OC[C@H](C)N(Cc1ccccc1OC)C[C@H](C)[C@H](OC)CN(C)C2=O	.	.	-	.	.	.
c1coc(C2=NC(c3ccco3)C(c3ccco3)N2)c1 (configuration not stated)	-	-	.	-	-	64.4
Cc1ccc(NC(=O)c2ccc([N+](=O)[O-])o2)cc1C	-63	-	-	82	-	-
C[C@H](O)C#Cc1cnc2c(c1)C(=O)N([C@H](C)CO)C[C@H](C)[C@@H](CN(C)C(=O)c1ccc(F)cc1)O2	.	.	-	.	.	.
CCN(CC)S(=O)(=O)c1ccc(S(=O)(=O)N2CCC(C(=O)NC3CCN(Cc4ccccc4)CC3)CC2)cc1	-	-	.	-	-	-
Cc1cc(C)cc(N=c2c([N+](=O)[O-])nn(-c3ccc4c(c3)OCCO4)n2O)c1	-	-	-	-	-	-
COc1ccc(-c2nc(NC(=O)c3ccc(OCC(=O)N4CCOCC4)c(OC)c3)sc2C)cc1	-	-	-	-	-	58
CC(C)C#Cc1cnc2c(c1)C(=O)N([C@@H](C)CO)C[C@@H](C)[C@@H](CN(C)C(=O)Cc1ccncc1)O2	.	.	-	.	.	.
COc1ccccc1C#Cc1ccc2c(c1)O[C@@H](CN(C)C)[C@H](C)CN([C@@H](C)CO)S2(=O)=O	.	.	-	.	.	.
CC(=O)N1[C@H](CO)[C@H]2c3ccccc3N(S(=O)(=O)c3ccc(F)cc3)C[C@H]21	.	.	-	.	.	.

Screens as filed in PubChem BioAssay.
